Source: PubChem BioAssay
A selection: hits, their analogues and other compounds. The true share with any hit is near 3.8%.
697 NFkB inh – inhibitors of the PMA/ionomycin-induced NF-kB reporter in 697 B cells; 697 B-cell NF-kB luciferase reporter, 16 h; AID 435022; inhibition, % at 4 µM; hit rate 0.33% among 330,000; in the data active = inhibition above about 35%
Mdm2-MdmX inh – inhibitors of human Mdm2/MdmX interaction | O15151+Q00987 | SaOS-2 split-luciferase Mdm2/MdmX complementation, luminescence | inhibition, % at 8 µM | hit rate 3% among 330,000 | AID 485346;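 active = inhibition of at least 50% at 8 µM in the primary screen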
A1 inh – inhibitors of the anti-apoptotic protein A1, read as caspase activation; MEF A1-2A-BIM cells, Caspase-Glo 3/7 luminescence, 3 h; percent of clofoctol response, vehicle zero; caspase activation, % (test concentration not listed); hit rate 0.066% among 330,000; AID 2462;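 active = over half of replicate activation scores above 10%, or exactly half above 10 with the replicate mean above 10; inconclusive = replicate mean below 10 yet half the replicates above 10; inactive = over half of replicates below 10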
Jurkat NFkB inh – inhibitors of the PMA/ionomycin-induced NF-kB reporter in Jurkat cells | PMA/ionomycin-induced NF-kB luciferase reporter, luminescence | inhibition, % at 4 µM | hit rate 0.53% among 330,000 | AID 435003; in the data active = inhibition above about 50%
NTR1 ag – agonists of human neurotensin receptor NTR1. AID 493036. hit rate 0.17% among 330,000. activation, % at 20 µM. P30989. NTR1-U2OS beta-arrestin-GFP spot imaging, agonist mode;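 active = activation at or above 40% of the spot to cytoplasm intensity ratio, with at least 20 cells analyzed; inconclusive = wells under 20 cells, flagged as cytotoxic or low count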
Target sequence (P30989 whole entry, looked up): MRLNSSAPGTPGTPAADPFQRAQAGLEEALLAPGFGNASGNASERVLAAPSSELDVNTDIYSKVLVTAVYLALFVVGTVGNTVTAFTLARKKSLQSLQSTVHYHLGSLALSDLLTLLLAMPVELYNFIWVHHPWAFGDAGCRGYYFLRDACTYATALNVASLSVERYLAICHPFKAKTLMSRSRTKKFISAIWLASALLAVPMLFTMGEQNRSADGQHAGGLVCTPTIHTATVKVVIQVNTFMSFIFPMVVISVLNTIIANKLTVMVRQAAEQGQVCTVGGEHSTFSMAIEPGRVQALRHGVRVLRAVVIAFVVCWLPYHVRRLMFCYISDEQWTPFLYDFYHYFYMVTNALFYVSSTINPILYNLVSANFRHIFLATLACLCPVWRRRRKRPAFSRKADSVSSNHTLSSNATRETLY
Beta cell apopt – beta cell apoptosis inhibition; INS-1E cytokine-induced death, ATP luminescence, 48 h; percent of positive-control rescue, neutral wells zero; protection from apoptosis, % (no concentration beside the values); hit rate 0.8% among 300,000;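 active = Every replicate reaches about 75%, or at least half do and their mean reaches it too, limit read from the data; inconclusive = At least half of replicates reach the limit but their mean does not; inactive = Under half of replicates reach the limit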;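 note: higher means more ATP so stronger rescue from cytokine killing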
Jurkat NFkB conf – lowers PMA/ionomycin-induced NF-kB signal in Jurkat cells; shares compounds with Jurkat NFkB inh; Jurkat NF-kB luciferase, 16 h; inhibition, % at 4 µM; hit rate 27% among 2,700;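 active = inhibition reaching about 45% at 4 µM in either replicate, limit read from the data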
697 NFkB conf – inhibitors of the PMA/ionomycin-induced NF-kB reporter in 697 B cells, retest; 697 B-cell NF-kB luciferase, 16 h; inhibition, % at 4 µM; shares compounds with 697 NFkB inh; hit rate 35% among 2,000; in the data active = inhibition mostly above about 28%, no sharp cut-off; inactive = mostly below about 22%
Mdm2-MdmX conf – confirmation of human Mdm2/MdmX interaction inhibitors | inhibition, % at 8 µM | hit rate 55% among 10,000 | shares compounds with Mdm2-MdmX inh | Mdm2-MdmX binding, luminescent assay | AID 489028; in the data active = inhibition above about 40%
Full FLuc ctr – full-length luciferase inhibition in Mdm2/MdmX counter-screen | shares compounds with Mdm2-MdmX inh | SaOS-2 full-length luciferase counterscreen, luminescence | inhibition, % at 8 µM | hit rate 77% among 6,200;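 active = mean inhibition at 8 µM reaching about 37%, which flags the compound as non-specific, limit read from the data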;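 note: p53-null SaOS-2 cells with luciferase driven by a doxycycline-inducible promoter; compound on cells about two nights before reading with doxycycline added after day one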
Large screens that a line does not name were inactive (follow-up assays come after a bar, where shown).

COc1ccc2[nH]c3nc(SC(C)C)nnc3c2c1	none | 697 NFkB conf inactive
COc1ccc2nc(NC(=O)c3ccccc3F)sc2c1	none | Jurkat NFkB conf inactive | 697 NFkB conf inactive
CSc1nc(C)cc(OCC(=O)N/N=C/c2ccccc2O)n1	Mdm2-MdmX inh 58, Jurkat NFkB inh 52 | Jurkat NFkB conf inactive | Mdm2-MdmX conf 64 | Full FLuc ctr 39
O=C(Nc1ccc2c(c1)CCC2)c1ccccc1F	none | Jurkat NFkB conf inactive | 697 NFkB conf inactive
Cc1ccccc1NC1=C/C(=N\S(=O)(=O)c2cccs2)c2ccccc2C1=O	Mdm2-MdmX inh 73, Jurkat NFkB inh 51, NTR1 ag 40, Beta cell apopt 98 | Jurkat NFkB conf 84 | Mdm2-MdmX conf 100 | Full FLuc ctr 51
CCOC(=O)c1cn[nH]c1NC(=S)Nc1ccc(Cl)cc1	none | Jurkat NFkB conf inactive | 697 NFkB conf inactive
COC(=O)CCN1CCc2cc(N=Nc3ccc([N+](=O)[O-])cc3)ccc21	none | 697 NFkB conf inactive
COc1ccc2nc(NC(=O)Nc3ccccc3)sc2c1	none (no result: A1 inh, Beta cell apopt) | Jurkat NFkB conf inactive | 697 NFkB conf inactive
O=C1N(c2ccccc2)C[C@@H]2C[C@@H](c3cc4ccccc4o3)N3CCC[C@@]123	Mdm2-MdmX inh 98, Jurkat NFkB inh 72 (no result: A1 inh, Beta cell apopt) | Jurkat NFkB conf inactive | Mdm2-MdmX conf 98 | Full FLuc ctr inactive
COc1cc2sc3ccc(C#CC4(O)CCCCC4)cc3c(=O)c2cc1OC	none | Jurkat NFkB conf inactive | 697 NFkB conf inactive
COc1ccccc1-[n+]1c(C)cc(/C=C2\Sc3ccccc3N2C)cc1C	Mdm2-MdmX inh 82, Jurkat NFkB inh 93, Beta cell apopt 110 | Jurkat NFkB conf inactive | Mdm2-MdmX conf 89 | Full FLuc ctr 59
O=S1(=O)C=C(Sc2nnc(-c3ccccc3)o2)c2ccccc21	Mdm2-MdmX inh 80, A1 inh inconclusive, Jurkat NFkB inh 90, Beta cell apopt 105 | Jurkat NFkB conf 65 | Mdm2-MdmX conf 100 | Full FLuc ctr 50
O=C(C[n+]1ccc(/C=C/c2ccccc2)cc1)c1ccc2c(c1)OCCO2	Mdm2-MdmX inh 75, Jurkat NFkB inh 54 | Jurkat NFkB conf inactive | Mdm2-MdmX conf inactive
Cc1cc(C)n(CCC(=O)N2CCCC(Nc3ccc(F)cc3)C2)n1 (stereo not given)	none
NC1=NC[C@H](Cc2ccc(O)cc2)N1CCCCC1CCCCC1	697 NFkB inh 41, Mdm2-MdmX inh 50, Jurkat NFkB inh 79, Beta cell apopt 102 | Jurkat NFkB conf 50 | 697 NFkB conf 40 | Mdm2-MdmX conf inactive
NC1=NC[C@H](c2ccccc2)N1CCc1cc(C(F)(F)F)cc(C(F)(F)F)c1	Mdm2-MdmX inh 80, Jurkat NFkB inh 71 | Jurkat NFkB conf inactive | Mdm2-MdmX conf 68 | Full FLuc ctr 57
Cc1cccc(C)c1NS(=O)(=O)c1ccc(-c2cnc(C3CC3)o2)cc1	Mdm2-MdmX inh 82, Jurkat NFkB inh 59 (no result: A1 inh, Beta cell apopt) | Jurkat NFkB conf 64 | Mdm2-MdmX conf 53 | Full FLuc ctr 93
COc1cc(C2=NOC(C(=O)NCc3ccco3)C2)cc(OC)c1OC (stereo not given)	Mdm2-MdmX inh 64, Jurkat NFkB inh 66 | Jurkat NFkB conf inactive | Mdm2-MdmX conf 57 | Full FLuc ctr 73
Fc1ccccc1Cn1nnc(-c2ccc3c(c2)OCO3)n1	none (no result: A1 inh) | Jurkat NFkB conf inactive
FC(F)(F)c1nnc2c(Sc3ccc(Cl)cc3)nc3ccccc3n12	Mdm2-MdmX inh 85, Jurkat NFkB inh 74 | Jurkat NFkB conf inactive | Mdm2-MdmX conf 95 | Full FLuc ctr inactive
CCOc1ccccc1C(=O)N1CCN(c2cccc(Cl)c2)CC1	Mdm2-MdmX inh 74, Jurkat NFkB inh 81 | Jurkat NFkB conf inactive | Mdm2-MdmX conf 63 | Full FLuc ctr 93
COc1ccc(OC)c2c1C(=O)C(Cl)=C(Cl)C2=O	Mdm2-MdmX inh 96, Jurkat NFkB inh 60, Beta cell apopt 114 | Jurkat NFkB conf 68 | Mdm2-MdmX conf 100 | Full FLuc ctr inactive
Cc1cccc(NC(=O)COc2coc(CN3CCc4ccccc4C3)cc2=O)c1	none (no result: Beta cell apopt)
CCOc1ccc2ccccc2c1C(=O)N1CCN(c2ccccc2)CC1	Mdm2-MdmX inh 58, Jurkat NFkB inh 68 | Jurkat NFkB conf inactive | Mdm2-MdmX conf 54 | Full FLuc ctr 51
Cc1ccc(N2C(=O)c3ccccc3NC2c2ccccc2O)cc1 (stereo not given)	none | 697 NFkB conf inactive
CC(C)(C)c1ccc(C(=O)NCCOc2ccccc2)cc1	none | 697 NFkB conf inactive
Cc1ccc(NC(=O)C2=C(c3ccccc3)S(=O)(=O)CCS2(=O)=O)cc1	Mdm2-MdmX inh 95, Jurkat NFkB inh 63, Beta cell apopt inconclusive | Jurkat NFkB conf inactive | Mdm2-MdmX conf 95 | Full FLuc ctr 52
N/C(=N\OC(=O)/C=C/c1ccccc1Cl)c1ccccn1	none | 697 NFkB conf inactive
CN1CCN(c2ccc(-c3cccc(NC(=O)COc4ccc(Cl)cc4Cl)c3)nn2)CC1	none (no result: Beta cell apopt) | Jurkat NFkB conf inactive
Cc1[nH]n(-c2ccccc2)c(=O)c1/C=N/Nc1nncc(-c2ccccc2)n1	Mdm2-MdmX inh 88, Jurkat NFkB inh 55, Beta cell apopt 91 | Jurkat NFkB conf inactive | Mdm2-MdmX conf 86 | Full FLuc ctr 55
O=C(Nc1cc(S(=O)(=O)N2CCCCC2)ccc1Cl)c1ccc(F)cc1	none
COc1cc(OC)c(C2=NOC(C(=O)NCc3cccs3)C2)cc1Cl (stereo not given)	Mdm2-MdmX inh 54, Jurkat NFkB inh 54 | Jurkat NFkB conf inactive | Mdm2-MdmX conf 51 | Full FLuc ctr 59
Cc1cc(N)n2ncc(-c3ccccc3)c2n1	none
CN1CCN(c2ccc(-c3cccc(NC(=O)COc4ccc(Cl)cc4)c3)nn2)CC1	none (no result: Beta cell apopt) | Jurkat NFkB conf inactive
COc1ccc(-c2cc(C3CC3)nc(SCC(=O)c3cccs3)c2C#N)cc1	A1 inh inconclusive
COc1ccc(-[n+]2c(C)cc(/C=C3\Sc4ccccc4N3C)cc2C)cc1	697 NFkB inh 100, Mdm2-MdmX inh 83, Jurkat NFkB inh 86, Beta cell apopt 116 | Jurkat NFkB conf inactive | 697 NFkB conf inactive | Mdm2-MdmX conf 78 | Full FLuc ctr inactive
Cc1ccc(OCc2nc(-c3cccs3)no2)c([N+](=O)[O-])c1	none | Jurkat NFkB conf inactive | 697 NFkB conf inactive
Cc1onc(-c2ccccc2)c1C(=O)OCCOc1cccc(Cl)c1	Mdm2-MdmX inh 52, Jurkat NFkB inh 52 (no result: Beta cell apopt) | Jurkat NFkB conf inactive | Mdm2-MdmX conf 62 | Full FLuc ctr 64
CC1CCCC(C)N1S(=O)(=O)c1ccc(NC(=O)CCN2C(=O)C3CC=CCC3C2=O)cc1 (stereo not given)	none (no result: A1 inh, Beta cell apopt)
